Measurements reported in PubChem BioAssay AID1845226 (National Center for Advancing Translational Sciences (NCATS), 2023).
Results filed as inconclusive are left out. A number with no mark means an inactive call. Activity calls are given as the source filed them. Calls come from the whole dose curve; as a rule, active = well fitted inhibition curve with a large enough effect; inconclusive = small, poorly fitted or top-dose-only effect; inactive = no such curve, though single readings can be large or run the other way.

Assay: Confirmatory fluorescence-based thiol-reactive (MSTI) qHTS assay for identification of artifact compounds
Conditions: MSTI thiol-reactivity probe, 1 h; series mostly up to 39.2 µM; activity change, negative = inhibition: at the top concentration
Method in brief: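 Fluorescence read-out (excitation 525 nm, emission 598 nm) tracks loss of the thiol probe MSTI, used at 4 uM in PBS buffer at pH 7.4. Test compounds are incubated 1 h at room temperature.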
Potency is the fitted concentration of half-maximal effect.

SMILES | Potency | activity change, negative = inhibition
COC(=O)[C@@H]1[C@H]2C[C@H]3c4[nH]c5cc(OC)ccc5c4CCN3C[C@@H]2C[C@@H](OC(=O)c2cc(OC)c(OC)c(OC)c2)[C@@H]1OC | 7910 nM (active) | 
CC1CCc2noc(NC(=O)c3ccc([N+](=O)[O-])cc3)c2C1 (configuration not stated) | 2440 nM (active) | 
CCSc1ncc(Cl)c(C(=O)Nc2c(C(=O)Nc3cccc(C)c3)oc3ccccc23)n1 |  | 6.11%
CCOc1ccc(C(=O)N2CCC(c3nc(-c4ccc(S(=O)(=O)N5CCCC5)cc4)no3)CC2)cc1 |  | 15.2%
CCC(Sc1ncc(S(=O)(=O)c2ccc(Cl)cc2)c(=O)[nH]1)C(=O)Nc1ccc(OC)cc1 (configuration not stated) |  | 118%
O=C(Cn1cc(SCc2ccccc2F)c2ccccc21)N1CCCCC1 |  | 13.1%
COc1ccc([C@H]2C[C@H](O)[C@@H](n3cc(C4CC4)nn3)CN2C(=O)c2cccs2)cc1 |  | 92.5%
COc1ccc(N2C(=O)CSC23C(=O)N(CC(N)=O)c2ccccc23)cc1 (configuration not stated) |  | 23.4%
Cc1sc2ncn(CC(=O)N3CCN(c4ccccc4)CC3)c(=O)c2c1S(=O)(=O)N1CCC(C)CC1 |  | 13.5%
CC(C)C(=O)SCCCCCCC(=O)Nc1nc(-c2ccccc2)cs1 |  | 30.7%
O=C(O)c1c(O)c(O)cc2ccccc12 |  | -23.5%
Clc1ccccc1CNc1ncnc2nc[nH]c12 |  | 32.4%
O=C1c2ccccc2C(=O)c2c(O)c(O)cc(O)c21 | 612 nM (active) | 
Cc1ccc(-c2nc3scc(CCNS(=O)(=O)c4ccc(F)c(C)c4)n3n2)cc1 |  | 49.9%
COc1cc2c(C(=O)N3CCN(c4ccc(F)cc4)CC3)cn(CC(C)C)c(=O)c2cc1OC |  | 36.4%
O=C(O)Cc1cc(I)c(Oc2cc(I)c(O)c(I)c2)c(I)c1 |  | -37.1%
COc1ccc(N2C(=O)NC(NS(=O)(=O)c3ccc(Cl)cc3)(C(F)(F)F)C2=O)cc1 (configuration not stated) |  | 4.2%
